# IDH1 R132H inh: qHTS for Inhibitors of mutant isocitrate dehydrogenase 1 (IDH1): qHTS; Potency, µM (top dose mostly 76.6 µM), inactives show at the highest dose activity change, negative = inhibition, actives largely listed as inhibitors; IDH1-R132H enzyme, NADPH consumption, diaphorase/resazurin fluorescence; AID 602179, 2012; actives 0.093% (n = 390,000); Isocitrate dehydrogenase [NADP] cytoplasmic (Homo sapiens), O75874; further: potency means the concentration at half of the fitted maximal effect; on the % scale 0 is the no-effect control and ±100 the full control effect; nearly all actives have a fitted effect of over 65% in size
#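 IDH1-R132H (0.5 ug/mL dispensed) in pH 7.5 Tris buffer was preincubated 30 min with compound, then given a substrate mix of 0.016 mM NADPH and 2 mM alpha-KG for 80 min at room temperature; remaining NADPH was read by diaphorase/resazurin fluorescence.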
# PINK1 modulator: A Quantitative High throughput Screen to Identify Chemical Modulators of PINK1 Expression. PINK1 immunofluorescence, high-content cytometry, 24 h. Potency, µM (titrated, usually from 76.6 µM), inactives show at the highest dose activation (PINK1 increase), usual class: activators. actives 0.2% (n = 410,000). AID 624263, 2012; active means well fitted activation curve with a large enough effect; inconclusive means small, poorly fitted or top-dose-only effect; cell line not stated here; further: potency means the concentration at half of the fitted maximal effect; % of control where 0% means no effect; nearly all actives have a fitted effect of over 65% in size
#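 Measures PINK1 amount and localization on or inside mitochondria by immunofluorescence. Stable cells get compounds at 5 concentrations for 24 hours before fixation and staining; CCCP controls included.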
# LDHA inh: qHTS assay for inhibitors of human lactate dehydrogenase; actives 0.15% (n = 480,000); L-lactate dehydrogenase A chain (Homo sapiens), P00338; purified LDHA, NADH/diaphorase-resazurin fluorescence; stronger effect = lower value; activity change, % (values are at about 110 or 230 µM); in the data active means activity change below about -30%; inconclusive means mostly about -25% to -30%;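 further: plate controls were DMSO wells for no effect and wells without enzyme for full effect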
#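 Human LDH5 at 2 nM final in Tris HCl pH 7.4 with 0.06 mM NADH and 0.2 mM pyruvate, reacted 5 minutes at room temperature. Remaining NADH coupled via diaphorase/resazurin; resorufin fluorescence read at 0 and 20 minutes, normalized to enzyme-free and DMSO wells.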
# Vif-A3F inh: qHTS for Inhibitors of Vif-A3F Interactions: qHTS; HeLa A3F-eYFP + Vif (tagged APOBEC3F with the HIV-1 protein that degrades it), YFP fluorescence increase; Potency, µM (highest dose often 46.1 µM), inactives show at the top dose activity, negative = active; actives 0.2% (n = 390,000); AID 602313, 2012; further: potency means the concentration at half of the fitted maximal effect; % of control where 0% means no effect; nearly all actives have a fitted effect of over 65% in size
#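 HeLa cells stably expressing A3F-eYFP plus Vif, plated and incubated overnight at 37 deg C, then exposed to compounds overnight at 37 deg C. Blocked degradation read as raised yellow fluorescence (Ex 488/Em 500-530).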
# PTHR1 ag: qHTS for PTHR1 Agonists: Primary Screen. HEK293 GP2 PTHR1 cells, GloSensor cAMP luminescence, 1 h. Potency, µM (doses to about 115 µM), without a hit: at the top dose activation, usual class: activators. actives 0.075% (n = 410,000). AID 743266, 2014; further: potency means the concentration at half of the fitted maximal effect; nearly all actives have a fitted effect of over 55% in size
#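 HEK-293-derived GP2 cells expressing PTHR1 and a GloSensor cAMP reporter, 3,000/well, plated overnight, given luciferin plus IBMX (each 0.5 mM as added) for 1 h at 37 °C, then compound for 1 h at 37 °C. Luminescence was read after 15 min at room temperature.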
# Vif-A3G inh: qHTS for Inhibitors of Vif-A3G Interactions: qHTS. actives 0.076% (n = 410,000). DNA dC->dU-editing enzyme APOBEC-3G (Homo sapiens), Q9HC16. AID 602310, 2012. HeLa A3G-eYFP + Vif (tagged APOBEC3G with the HIV-1 protein that degrades it), YFP fluorescence, overnight. Potency, µM (top dose mostly 46.1 µM), for inactives: at the highest dose activity, negative = active, actives largely listed as inhibitors; further: potency means the concentration at half of the fitted maximal effect; on the % scale 0 is the no-effect control and ±100 the full control effect; nearly all actives have a fitted effect of over 60% in size
# Target sequence (Q9HC16 whole entry, looked up): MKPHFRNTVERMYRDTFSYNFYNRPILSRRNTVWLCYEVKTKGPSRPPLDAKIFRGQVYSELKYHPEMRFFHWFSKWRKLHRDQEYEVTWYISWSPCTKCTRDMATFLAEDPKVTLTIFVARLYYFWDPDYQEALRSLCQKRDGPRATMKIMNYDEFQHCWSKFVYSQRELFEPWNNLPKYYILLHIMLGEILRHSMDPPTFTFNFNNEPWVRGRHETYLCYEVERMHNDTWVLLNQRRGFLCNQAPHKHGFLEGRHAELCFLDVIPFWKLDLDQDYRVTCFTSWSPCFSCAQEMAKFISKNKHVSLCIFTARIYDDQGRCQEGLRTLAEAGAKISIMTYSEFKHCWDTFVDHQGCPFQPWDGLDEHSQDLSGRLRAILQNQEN
#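 Read-out is eYFP fluorescence (Ex 488/Em 500-530) from Vif-expressing HeLa A3G-eYFP cells; more signal means A3G escaped Vif-mediated degradation. Cells plated overnight, compound pinned in, incubated overnight at 37 deg C.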
# An asterisk follows results filed as active; i = inactive; ? = inconclusive; / = no result given; ! = not confirmed by another sample; [ ] = remark or other dose. A selection: hits, their analogues and other compounds. The true share with any hit is near 0.59%. Unless noted, the call rests on the fitted dose curve; in most records, active means well fitted curve in the direction sought with a large enough effect; inconclusive means small, poorly fitted or top-dose-only effect, or another doubt; inactive means no such curve, though single readings can be large; an effect the other way counts as inactive or inconclusive.
SMILES,IDH1 R132H inh,PINK1 modulator,LDHA inh,Vif-A3F inh,PTHR1 ag,Vif-A3G inh
CC/C(C)=N\N=C\c1c(O)n(CC)c2cc(C3=NNC(=O)CC3)ccc12,2%,1%,10,-6%,-14%,-1%
CCOc1ccccc1C(=O)Nc1cc2c(cc1N1CCCC1)n(CC)c(=O)n2CC,46µM*,1%,6,-3%,-9%,-2%
CC(C)COc1ccc(C(=O)Nc2ccc(N3CCN(S(C)(=O)=O)CC3)cc2)cc1,/,/,-35*,/,/,/
Cc1cc(N/N=C/c2c(O)ccc3ccccc23)nc(-c2ccccc2O)n1,6%,45µM*,5,13%,-8%,?
O=C(Cc1ccc([N+](=O)[O-])cc1)N/N=C/c1ccc([N+](=O)[O-])o1,-10%,35µM*,1,-6%,-18%,-14%
CCn1nc(C(=O)OC(C)C(=O)N2CCCc3ccccc32)c2ccccc2c1=O (stereo not drawn),/,/,-3,/,/,/
O=C1C(=Cc2ccccc2[N+](=O)[O-])Cc2ccccc21,3%,2%,-4,13µM*,-34%,?
O=C1S/C(=C\c2ccc(O)c([N+](=O)[O-])c2)C(=O)N1Cc1cccc([N+](=O)[O-])c1,18%,40µM*,-10,-3%,-46%,0%
CN(C)c1ccc(/C=C(\C#N)c2nc3ccccc3c(=O)[nH]2)cc1,-15%,1%,-5,5µM*,i,?
CC1=C/C(=C\C=C(C#N)C#N)N(C)c2ccccc21,-5%,?,-2,?,i,1.8µM*
COc1ccccc1/C=N/NC(=O)c1cc2c(OC)c(OC)ccc2[nH]1,-10%,5%,1,0%,i,?
CC(C(=O)Nc1ccc(F)cc1F)N1CCN(c2ccc([N+](=O)[O-])c3cnccc23)CC1 (stereo not drawn),/,/,21,/,/,/
CSc1ccc(C2NC(=O)c3ccccc3N2)cc1 (stereo not drawn),2%,9%,-3,-2%,-8%,10µM*
CSC1=NSC2=NC(=O)/C(=C\c3coc4ccccc4c3=O)C(=N)N12,0%,1%,-6,?,-31%,?
S=C(NCc1ccco1)Nc1ccc(Cl)cn1,9%,1%,0,25µM*,i,-1%
Cc1ccc2nc(CC(O)(c3ccccc3)c3ccccc3)ccc2c1,-2%,7%,-2,0%,-40%,3%
O=C(CSc1nc(Cl)nc2nc[nH]c12)Nc1cccc(Cl)c1,/,/,-35*,/,/,/
Cc1c(NC(=O)c2c(NC(=O)CNC3CC3)sc3c2CCCC3)c(=O)n(-c2ccccc2)n1C,3%,0%,-89*,4%,-2%,-9%
CCCNC(=O)NC(=O)CSc1nc2ccccc2c(=O)n1CC,/,/,3,/,/,/
Cc1cccc(N2CCN(S(=O)(=O)c3ccc4c(c3)NC(=O)C(C)S4)CC2)c1C (stereo not drawn),-2%,3%,-1,-10%,-23%,1%
CCCc1ccc(-c2cc(C(=O)Nc3nncs3)c3ccccc3n2)cc1,/,/,0,/,/,/
CSc1nsc(/C=C/Nc2ccc(C)cc2)c1C#N,7%,15%,10,?,i,13µM*
Cc1nn(-c2ccccc2)c(C)c1CN(C)S(=O)(=O)c1cc(F)cc(F)c1,/,/,4,/,/,/
CN1/C(=C/C=C(C#N)C#N)C(C)(C)c2ccccc21,3%,13%,-4,?,i,-30%
CNC(=O)c1[nH]nc2c1CCc1ccccc1-2,-3%,-1%,12,?,-13%,0%
